# According to the supplement of paper PMC7858590:
# System: human monocyte-derived macrophages (polarized)
# Experiment: cell shape (eccentricity) Z-score vs DMSO control; higher = more elongated, M2-like morphology
# Details: 5 µM; 24 h; macrophage state: M1-polarized (IFNg + TNFa), cytokines present during treatment
# Description: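 Primary-screen hits were rescreened on polarized hMDMs with the differentiating cytokines (IL-4 + IL-13 or IFNg + TNFa) kept in the medium during treatment with compound at 5 uM for 24 h. The eccentricity Z-score vs DMSO wells is averaged over experiments.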
row,Compound,cell shape (Z-score)
1,C[C@]12CCC(=O)C=C1CC[C@@H]1C2CC[C@]2(C)C(=O)CCC12 (stereo not given in full),-0.101
2,CNc1ccc2oc(C[C@H]3O[C@@]4(CC[C@H]3C)O[C@H]([C@H](C)C(=O)c3ccc[nH]3)[C@H](C)C[C@H]4C)nc2c1C(=O)O,-11.1
3,C[C@]12CC[C@@H](O)C[C@@H]1CC[C@@H]1[C@@H]2CC[C@]2(C)[C@@H](C(=O)CO)CC[C@@H]12,3.05
4,Clc1ccc(C(OCCN2CCCCC2)c2ccccc2)cc1 (stereo not given),-5.91
5,CCCN(CCC)C1CCc2cccc(O)c2C1 (stereo not given),-3.43
6,COc1cc([C@@H]2c3cc4c(c(O)c3C[C@H]3COC(=O)[C@@H]32)OCO4)cc(OC)c1OC,3.15
7,C=C(C)[C@@H]1[C@H]2OC(=O)[C@@H]1[C@]1(O)C[C@H]3O[C@]34C(=O)O[C@H]2[C@]14C,0.251
8,CCN1C[C@]2(COC)CC[C@H](OC)[C@]34C1[C@H]([C@H](OC)[C@H]23)[C@@]1(OC(C)=O)C[C@H](OC)[C@]2(O)C[C@@H]4[C@@H]1[C@H]2OC(=O)c1ccc(OC)cc1,-6.97
9,CCC1(CC)C(=O)NC(=O)NC1=O,-5.4
10,COc1cc2ccc(=O)oc2c2ccoc12,8.59
11,CCOC(=O)c1ncn2c1C1CCCN1C(=O)c1cc(OC)ccc1-2 (stereo not given),1.88
12,CN(C)C(=S)SSC(=S)N(C)C,-4.6
13,CC[C@@H]1/C=C/C=C/C[C@H](C)[C@H](O)[C@](C)(O)C(=O)[C@H](C)[C@@H](O)[C@H](C)C(=O)[C@H](C)[C@@H](O)[C@H](C)/C=C/C(=O)O[C@H]2[C@@H](C)[C@@H](CC1)O[C@@]1(CC[C@@H](C)[C@@H](C[C@H](C)O)O1)[C@@H]2C,-9.34
14,c1cc2c(c(N3CCNCC3)c1)OCCO2,-7.3
15,CC(C)=CC1C(C(=O)OCc2coc(Cc3ccccc3)c2)C1(C)C (stereo not given),8.88
16,CCn1cc(C(=O)O)c(=O)c2cc3c(cc21)OCO3,3.52
17,COc1cc([C@@H]2c3cc4c(cc3[C@@H](O)[C@H]3COC(=O)[C@H]23)OCO4)cc(OC)c1O,3.2
18,Clc1ccc(C2=CCCC3CCC2N3)cn1 (stereo not given),9.06
19,COc1cc([C@@H]2c3cc4c(cc3[C@H](OC(C)=O)[C@H]3COC(=O)[C@H]23)OCO4)cc(OC)c1OC,7.24
20,CCCCCCCCCCCCCC(=O)O[C@@H]1[C@@H](C)[C@@]2(O)[C@@H](C=C(CO)C[C@]3(O)C(=O)C(C)=C[C@@H]23)[C@@H]2C(C)(C)[C@]12OC(C)=O,-6.25
21,O=C1NC(=O)c2c1c1c3ccccc3[nH]c1c1[nH]c3ccccc3c21,7.76
22,Cc1sc2c(c1C)C(c1ccc(Cl)cc1)=N[C@@H](CC(=O)OC(C)(C)C)c1nnc(C)n1-2,-7.72
23,O=C(O)c1nn(Cc2ccc(Cl)cc2Cl)c2ccccc12,4.43
24,CCNC(=O)C[C@@H]1N=C(c2ccc(Cl)cc2)c2cc(OC)ccc2-n2c(C)nnc21,-4.48
25,O=C1/C(=C/c2ccccc2)C[C@@]2(O)[C@H]3Cc4ccc(O)c5c4[C@@]2(CCN3CC2CC2)[C@H]1O5,-6.15

# Same assay, conditions: 5 µM; 24 h; macrophage state: M2-polarized (IL-4 + IL-13), cytokines present during treatment
row,Compound,cell shape (Z-score)
1,COc1cc(Br)c(OC)c2c1C(CN)C2 (stereo not given),7.42
2,CC1=CC(=O)c2c(O)cccc2C1=O,3.72
3,CC(=O)O[C@H]1C(=O)[C@@]2(C)[C@H]([C@H](OC(=O)c3ccccc3)[C@]3(O)C[C@H](O)C(C)=C1C3(C)C)[C@]1(OC(C)=O)CO[C@@H]1C[C@@H]2O,-9.61
4,COc1ccc2c(c1)[nH]c1c(C)nccc12,-11
5,C[C@@]12C(=O)OC(=O)[C@]1(C)[C@H]1CC[C@@H]2O1,-39.6
6,C[C@H]1O[C@@H](O[C@H]2CC[C@]3(CO)C4CC[C@]5(C)[C@@H](C6=CC(=O)OC6)CC[C@]5(O)[C@@H]4CC[C@H]3C2)[C@H](O)[C@H](O)[C@@H]1O[C@@H]1O[C@H](CO)[C@@H](O)[C@H](O)[C@H]1O (stereo not given in full),-17.5
7,CC(=O)O[C@H]1CC[C@@]2(C)[C@H](CC[C@@H]3[C@@H]2CC[C@]2(C)[C@@H](C4=CC(=O)OC4)[C@@H](OC(C)=O)C[C@]32O)C1,-23.5
8,CCN1C[C@]2(C)CC[C@H](O)[C@@]34C2[C@H](OC)C([C@@H]13)[C@@]1(O)C[C@H](OC)[C@H]2C[C@@H]4[C@@H]1[C@H]2O,-1.79
9,C=C1[C@@H](C)[C@H]2[C@H](Cc3ccccc3)NC(=O)[C@]23OC(=O)/C=C/[C@H](O)CCC[C@@H](C)C/C=C/[C@H]3[C@@H]1O,-29.4
10,CCCC[C@@H](C)[C@@H](OC(=O)C[C@@H](CC(=O)O)C(=O)O)[C@H](C[C@@H](C)C[C@H](O)CCCC[C@@H](O)C[C@H](O)[C@H](C)N)OC(=O)C[C@@H](CC(=O)O)C(=O)O,2.12
11,c1ccc2c(c1)[I+]c1ccccc1-2,-19
12,CN1C(=O)COc2c(C(=O)NC3CN4CCC3CC4)cc(Cl)cc21 (stereo not given),-3.99
13,CC(=O)O[C@@H]1CC2C(C)(C)C(=O)C=C[C@]2(C)C2CC[C@]3(C)C(=CC(=O)O[C@H]3c3ccoc3)[C@@]21C (stereo not given in full),-9.39
14,Fc1ccc(C(OCCN2CCN(C/C=C/c3ccccc3)CC2)c2ccc(F)cc2)cc1,-8.38
15,O=c1[nH]c2ccccc2n1C1CCN(CCCC(c2ccc(F)cc2)c2ccc(F)cc2)CC1,-5.52
